Screening data from PubChem BioAssay.
Sampled rows, rich in hits. Any-hit rate of the full collection: about 19%.
DT40 TDP1 no CPT: qHTS for Inhibitors of human tyrosyl-DNA phosphodiesterase 1 (TDP1): qHTS in cells in absence of CPT. AID 686978, 2013. 15% of 420,000 active. DT40 Tdp1-/- hTDP1 cells, no CPT, ATP luminescence, 48 h. Potency, µM (highest dose often 46.2 µM), without a hit: at the top dose activity change, negative = growth inhibition, usual class: inhibitors; also: nearly all actives have a fitted effect of over 55% in size
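DT40 Tdp1-/-;hTDP1 cells, no CPT (DMSO vehicle only), 400 cells/well; compounds pin-transferred; ≥48 hr, 37 °C; CellTiter-Glo 30 min RT dark, luminescence read.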
TDP1 cell CPT: DT40-hTDP1 cell growth loss with CPT; 12% of 420,000 active; Potency, µM (titrated, usually from 46.2 µM), for inactives: at the top dose activity change, negative = growth inhibition, hits mostly inhibitors; chicken DT40 Tdp1-/-;hTDP1 cells + 20 nM CPT, ATP luminescence, 48 h; also: nearly all actives have a fitted effect of over 55% in size
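Cell growth measured by CellTiter-Glo luminescence after a minimum 48 h, 37 C compound exposure with 20 nM CPT in Tdp1-knockout DT40 cells stably expressing hTDP1, seeded 400/well; qHTS titration format.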
VP16 counter: counter-screen for ROR gamma inhibitors: Gal4-VP16 reporter | Drosophila S2 Gal4-VP16 UAS-luciferase, luminescence, 20 h | Potency, µM (series often up to 53.6 µM), without a hit: top-dose activity, negative = inhibition, most hits filed as inhibitors | 3.5% of 310,000 active;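 also: Gal4-VP16 expression switched on by copper sulfate through the metallothionein promoter; nearly all actives have a fitted effect of over 50% in size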
RORgamma inh: ROR gamma (mouse) transcription inhibition; 5.4% of 310,000 active; Drosophila S2 Gal4-RORgamma UAS-luciferase reporter, 20 h; Potency, µM (highest dose often 53.6 µM), without a hit: at the top dose activity change, negative = inhibition, hits mostly inhibitors; also: nearly all actives have a fitted effect of over 60% in size
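Compounds are pin-transferred onto Drosophila Schneider cells expressing a copper-inducible Gal4–ROR gamma transactivation domain fusion. After 1 hr, copper sulfate is added to 700 uM final; luciferase is read 20 hr later.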
TDP1 inh: inhibitors of human tyrosyl-DNA phosphodiesterase TDP1; Q9NUW8; recombinant TDP1, AlphaScreen DNA substrate cleavage; Potency, µM (top dose mostly 130 µM), for the others: at the highest dose activity change, negative = inhibition, actives largely listed as inhibitors; 0.28% of 350,000 active; AID 485290; also: nearly all actives have a fitted effect of over 40% in size
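Compounds were preincubated with Tdp1 (1 nM final) for 15 min at room temperature before substrate (15 nM final) started a 5 min reaction; beads (10 ug/ml final) were then added for 10 min before AlphaScreen detection.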
Starred values were filed as active, the others as inactive; ? = inconclusive; . = no result shown; [ ] = dose if it differs, or a comment. Calls follow the shape of the dose curve; as a rule, active = well fitted curve in the direction sought with a large enough effect; inconclusive = small, poorly fitted or top-dose-only effect, or another doubt; inactive = no such curve, though single readings can be large; an effect the other way counts as inactive or inconclusive. % is scaled to controls: 0 for no effect and ±100 for the full control effect; potency is read from the fitted curve at half-maximal effect.

SMILES | DT40 TDP1 no CPT | TDP1 cell CPT | VP16 counter | RORgamma inh | TDP1 inh
CCc1nc2c(OCC3CCCCC3)cccn2c1N(C)C(=O)c1ccc(OC)cc1 | 18µM* | 18µM* | . | . | .
COc1ccc(Oc2nc3c(C)cccn3c(=O)c2/C=C(\C#N)C(N)=O)cc1 | 1.8µM* | ? | -10% | 4% | 6%
Cc1ccc(/C=C(\NC(=O)c2ccc(C)cc2)c2nc(=S)[nH][nH]2)cc1 | ? | 15µM* | ? | ? | 10%
O=C(NCCc1ccccc1)c1ccc(-c2ccccc2Cl)o1 | -9% | -6% | 5% | 1% | -12%
CCOC(=O)[C@]12CCC=C1N(Cc1ccc3c(c1)OCO3)C(=O)[C@H](CC(=O)NCc1cccc(C(F)(F)F)c1)C2 | 23µM* | 21µM* | . | . | .
Cc1ccsc1/C=N/Nc1nc(Cl)c(Cl)cc1Cl | -11% | ? | 4% | -34% | 3%
C[C@H]1CN=C(N(C)C)N1CCc1ccccc1 | -4% | 3% | . | . | -7%
COc1cc(OC)c(/C=C2\SC(=O)N(CC(=O)Nc3ccccc3F)C2=O)c(OC)c1 | 21µM* | ? | -23% | -3%[1.91 µM] | .
COc1ccc(NCc2nnc(SCC(=O)Nc3ccc(OC)cc3OC)o2)cc1 | -8% | 6% | -9% | -14% | 0%
O=C(NCCCn1ccnc1)c1cc(C(=O)C2CC2)c[nH]1 | -3% | -2% | -9% | -16% | 4%
COc1ccccc1N1CCN(C(=O)c2oc3ccccc3c2C)CC1 | 21µM* | 16µM* | 0% | 8% | 6%
O=C(O)CCN1C(=O)C2C3C=CC(C3)C2C1=O (stereo not given) | 5% | 3% | -2% | -10% | -5%
COc1ccc(NC(=S)N2CCC(C(=O)c3ccc(OC)cc3)CC2)cc1 | 16µM* | ? | -4% | -22% | 5%
COc1ccc(-c2c(C3=CCCCC3)oc3ccc(-c4ccc5c(c4)OCO5)cc23)cn1 | 15µM* | ? | . | . | .
Nc1ccc(C(=O)N2N=C(c3ccccc3)CC2(O)C(F)(F)F)cc1 (stereo not given) | -9% | 3% | -18% | 10µM* | .
CCC(O)c1cnc(OCc2ccccc2)nc1OCc1ccccc1 (stereo not given) | 18µM* | ? | . | . | .
c1ccc(CCN2CCN(c3ncnc4c3cnn4-c3ccccc3)CC2)cc1 | 18µM* | 23µM* | 16% | 45% | 2%
Cc1cc(C(=O)N[C@H](c2ccccc2)[C@@]2(C)C[C@@H]2[C@@H](C)C(=O)Nc2ccc3ccccc3c2)n(C)n1 | 23µM* | ? | -15% | ? | 5%
CN(CC(=O)Nc1ccc(C#N)cc1)Cc1ccc(Cl)cc1 | ? | ? | -22% | 0%[10 µM] | 7%
Cc1ccc(C(=O)OCC(=O)NC2CCCC(C)C2C)cc1S(=O)(=O)N1CCCCC1 (stereo not given) | ? | 21µM* | . | . | 1%
CNC(=S)N(Cc1ccc(OC)cc1)C1CC(=O)N(c2ccc(C(=O)OC)cc2)C1=O (stereo not given) | . | . | 2% | ? | 5%
CC(=O)c1nn(-c2ccc(Br)cc2)cc1C(=O)c1ccccc1 | -26% | 5% | ? | -17% | 11%
CC(C)(C)C(c1nc2ccccc2[nH]1)n1c(-c2cccc(S(C)(=O)=O)c2)nc2ccccc21 (stereo not given) | 13µM* | 10µM* | . | . | .
CCOc1ccc(C(C)=O)cc1CSc1nnc(-c2cccs2)n1CC1CCCO1 (stereo not given) | 18µM* | ? | 4% | 12% | 2%
CCOc1ccc(/C=N/Nc2ccccn2)cc1OC | ? | -32% | ? | 10µM* | 8%
O=C(NCc1ccccn1)C(=O)NCC1OCCCN1S(=O)(=O)c1ccc(F)cc1 (stereo not given) | -2% | 8% | 0% | -13% | 2%
Cc1ccc(-c2c(C(=O)N/N=C/C3CCCCC3)nnn2-c2nonc2N)cc1 | -7% | -17% | 2% | -29% | 3%
COc1ccccc1CN(Cc1nc2ccccc2c(=O)[nH]1)C(=O)Nc1ccccc1 | 3.5µM* | 3.5µM* | ? | 10µM* | 3%
